PubChem BioAssay (NCATS)
Results filed as inconclusive are left out. Calls of active or inactive are those of the source. Calls follow the shape of the dose curve; as a rule, active = well fitted inhibition curve with a large enough effect; inconclusive = small, poorly fitted or top-dose-only effect; inactive = no such curve, though single readings can be large or run the other way.

These molecules were tested against Retinaldehyde dehydrogenase 3 (Homo sapiens) (UniProt P47895) (assay: qHTS for Inhibitors of the Aldehyde Dehydrogenase Family (ALDH1A3) Confirmatory screens (AID 2061311; also: nearly all actives have a fitted effect of over 60% in size)). Details: ALDH inhibition qHTS; series mostly up to 46 µM; activity change, negative = inhibition: at the top concentration.
% is scaled to controls: 0 for no effect and ±100 for the full control effect; potency is read from the fitted curve at half-maximal effect.

SMILES | activity change, negative = inhibition | Potency
O=C1CCc2cc(S(=O)(=O)Nc3cc(F)cc(Cl)c3)c(F)cc2N1 | -8.37% (inactive) | –
Cc1c(Cl)cccc1NS(=O)(=O)c1cc2c(cc1F)NC(=O)CC2 | -26.9% (inactive) | –
CCOC(=O)c1c(-c2ccccc2)no[n+]1[O-] | -20.8% (inactive) | –
CN(C)c1cccc(-c2csc(N3CCC(C(N)=O)CC3)n2)c1 | – | 12.7 µM (active)
CC(C)(C)Nc1nc(C#N)nc(Nc2ccccc2)n1 | -1.83% (inactive) | –
S=C(Nc1ccccn1)c1ccccn1 | – | 6.34 µM (active)
Cc1nnc(CN(C)c2ncnc3ccc(-c4ccc5c(c4)OCO5)cc23)o1 | – | 20.1 µM (active)
O=S1(=O)CCN(Cc2cc(NCC3CCOCC3)c3[nH]c(-c4ccccc4)cc3c2)CC1 | – | 11.3 µM (active)
Cc1cc(C)nc(NC(=S)N2CCN(c3cncc4ccccc34)CC2)c1 | – | 22.5 µM (active)
Cc1noc(C)c1N[S+](=O)([O-])c1ccc(NC(=O)Cc2ccc(Cl)c(Cl)c2)cc1 | – | 6.31 µM (active)
O=C(Nc1ncc([N+](=O)[O-])s1)c1ccccc1O | – | 0.449 µM (active)
CC(=O)c1ccc(N2CCN(S(=O)(=O)c3ccc4c(c3)n(C)c(=O)n4C)CC2)cc1 | – | 2.01 µM (active)
Cc1ccc(-c2no[n+]([O-])c2C#N)cc1 | -9.26% (inactive) | –
CCOC(=O)c1ccc(O)c2ncc(N3CCC(C(=N)N)CC3)cc12 | – | 8.96 µM (active)
Cc1noc(C)c1-c1ccc2ncnc(NCc3ccc(F)cc3)c2c1 | – | 12.6 µM (active)
O=C(O)CN1C(=O)N/C(=C\c2cccn2-c2ccc(P(=O)(O)O)cc2)C1=O | -15.1% (inactive) | –
O=c1[nH]c(CN2CCOCC2)nc2sc3c(c12)CCC3 | – | 11.3 µM (active)
